# According to PubChem BioAssay (EPA / NIEHS):
# Results filed as inconclusive are left out. A structure can be active in one record and inactive in another. The source made the active and inactive calls. Rule for the calls: active = hit-call score of the fitted dose curve at least 0.9, where 1 is the maximum; inconclusive = response in the unintended direction; inactive = score below 0.9.
# Assay: TOX21_p53_BLA_p2_viability: Viability Assessment in the Tox21 HCT-116 p53 Agonism Beta-lactamase Assay, Phase 2 (AID 2283591);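 note: compound exposure lasted 16 h at 37 °C; actives lower the ATP signal meaning cytotoxicity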
# From the text: TOX21_p53_BLA_p2 is a cell-based, single-readout assay that uses HCT116, a human intestinal cell line, […] in a 1536-well plate.TOX21_p53_BLA_p2_viability is an assay readout measuring cellular ATP content and detected with CellTiter-Glo Luciferase-coupled ATP quantitation.TOX21_p53_BLA_p2_viability used a type of viability reporter where loss-of-signal activity can be used to understand changes in the cell viability. Furthermore, this assay endpoint can be referred to as a secondary readout, because this assay has produced multiple assay endpoints where this one serves a viability function. To generalize the intended target to other relatable targets, this assay endpoint is annotated to the cell cycle intended target family, where the subfamily is cytotoxicity.
# Thawing Method: Place 14 mL of pre-warmed thaw medium into a 15 mL of conical tub. Remove the vial of cells to be thawed from liquid nitrogen and thaw rapidly by placing at 37C in a water bath with gentle agitation for 1-2 minutes. Decontaminate the vial by wiping with 70% ethanol before opening in a biological safety cabinet. Transfer the vial contents drop-wise into 14 mL of thaw medium in a sterile 15-mL conical tub. Centrifuge cells at 900 rpm for 4 minutes and resuspend in thaw medium. Transfer contents to the T75 tissue culture flask containing Thaw Medium and place flask in a humidified 37C/5% CO2 incubator. Switch to growth medium at first passage.Propagation Method: Aspirate medium, rinse once in DPBS, add 0.25% Trypsin/EDTA and swirl to coat the cell evenly. Add an equal volume of Growth Medium to inactivate Trypsin after 2-3 minutes incubation at 37C. Centrifuge cells at 900 rpm for 4 minutes and resuspend in growth medium. Cell should be passage or fed at least twice a week.Assay Protocol: Harvest cells from culture in growth medium and resuspend in assay medium. 2.2 Dispense 4000 cells/5 uL/well into 1536-well black/clear bottom plates using a Multidrop dispenser. After the cells were incubated at 37C for 5 hours, 23 nL of compounds dissolved in DMSO were transferred to the assay plate by a PinTool resulting in a 217-fold dilution. Incubate the plates for 16 hours at 37C, 5% CO2. Add 1 uL of 6X LiveBLAzer FRET B/G (CCF4-AM) Substrate Mixture to each well using a BioRAPTR dispenser and incubate the plates at room temperature for 2 hours. Measure fluorescence intensity at 460 and 530 nm emission and 405 nm excitation by an Envision detector. Data is expressed as the ratio of 460nm/530nm emissions. Add 4 uL of Cell-titer Glo to each well using BioRAPTR and incubate the plates at room temperature for […]. For cell viability readout that measures cytotoxicity, 4 ul/well of CellTiter-Glo reagent was added into the assay plates using a Flying Reagent Dispenser. After 30 min incubation at room temperature, the luminescence intensity in the plates was measured using a ViewLux plate reader.
Structure (SMILES),outcome,AC50
O=c1[nH]c(=O)n([C@H]2CCCO2)cc1F,inactive,–
CN(C)CCCN,inactive,–
CC(C)(C)C(=O)c1ccccc1,inactive,–
O=C(O)CCCCCCCC(=O)O,inactive,–
CCCCCCCCCCCCCC(=O)O,inactive,–
Fc1c(F)c(F)c(Br)c(F)c1F,inactive,–
CCCCC(CC)COCCC#N (stereo not given),inactive,–
CN(CCOc1ccc(CC2SC(=O)NC2=O)cc1)c1ccccn1 (stereo not given),inactive,–
CCOc1ccccc1OCC,inactive,–
CC[Si](OC(C)=O)(OC(C)=O)OC(C)=O,inactive,–
CC(C)OP(=O)(CP(=O)(OC(C)C)OC(C)C)OC(C)C,inactive,–
CC1CC(OC(=O)c2ccccc2O)CC(C)(C)C1 (stereo not given),inactive,–
CNCCCC12CCC(c3ccccc31)c1ccccc12,inactive,64.5 µM (active)
O=C(O)CCCCC1CCSS1 (stereo not given),inactive,–
CNC(=O)Oc1ccc2c(c1)[C@]1(C)CCN(C)[C@@H]1N2C,inactive,–
CCCCCCCCCCCCN,inactive,51.6 µM (active)
CCCCNC(=O)NS(=O)(=O)c1ccc(C)cc1,inactive,–
CC(C)CCCCCCCOC(=O)c1ccc(C(=O)OCCCCCCCC(C)C)c(C(=O)OCCCCCCCC(C)C)c1,inactive,–

Structure (SMILES),outcome,AC50
O=C(O)CN(CCN(CC(=O)O)CC(=O)O)CCN(CC(=O)O)CC(=O)O,inactive,–
O=C(O)c1cccc([N+](=O)[O-])c1,inactive,–
CCC(C(=O)NC(N)=O)c1ccccc1 (stereo not given),inactive,–
CCCCO,inactive,–
COc1ccc(Nc2ccccc2)c(C)c1,inactive,–
O=C(O)Cc1cccc2ccccc12,inactive,–
c1ccc2c(c1)c1cccc3ccc4cccc2c4c31,inactive,–
O=c1cc(-c2ccccc2)oc2cc(O)cc(O)c12,inactive,–
C[Si](O[Si](C)(C)C)O[Si](C)(C)C,inactive,–
Cc1ccc(O)c(C(C)(C)C)c1,inactive,44.8 µM (active)
Cc1ccc(Nc2ccc(O)c3c2C(=O)c2ccccc2C3=O)cc1,inactive,–
O=C(O)c1ccc(C(=O)O)cc1,inactive,–
CC(=O)[O][Al][O]C(C)=O,inactive,–
CC(=O)C(=O)O,inactive,–
CC(=O)C(C)=O,inactive,–
CC(C)(C)c1cc(CCC(=O)NN)cc(C(C)(C)C)c1O,inactive,–
CCCCC/C=C/C=C/C=O,inactive,62.9 µM (active)
CO[Si](C)(OC)c1ccccc1,inactive,–
